Reference: PubChem BioAssay AID2620 (National Center for Advancing Translational Sciences (NCATS), 2010)
Inconclusive results are not listed. The source made the active and inactive calls. The call rests on the fitted dose curve; in most records, active means well fitted curve in the direction sought with a large enough effect; inconclusive means small, poorly fitted or top-dose-only effect, or another doubt; inactive means no such curve, though single readings can be large or run the other way.

molecular target: Pyruvate kinase PKM (Homo sapiens) (UniProt P14618); assay: Secondary LDH Assay for Activators of Human Pyruvate Kinase M1 Isoform: for Probe SAR; details: purified hPK-M1, LDH-coupled NADH fluorescence kinetic; series mostly up to 58.2 µM
Excerpt: NIH Chemical Genomics Center [NCGC]
Matthew G. Vander Heiden, M.D., Ph.D. [Harvard Medical School, 77 Avenue Louis Pasteur, Boston, MA 02115]
Human pyruvate kinase […] (hPK-M1)enzyme was supplied as a highly purified (>95% pure) preparation from Harvard Medical School and a secondary assay was used to evaluate compounds. This assay couples the formation of pyruvate from […] using lactate dehydrogenase (LDH) and NADH. The depletion of NADH is followed in a fluorescent-based kinetic assay that follows the formation of pyruvate to lactate, as catalyzed LDH. Pyruvate kinase substrates, PEP and ADP, were present in the assay at 0.1 mM and 4 mM respectively. In this kinetic assay initial rates were determined by following the fluorescence of NADH depletion.
NCGC Assay Protocol Summary:
Three uL of substrate mix (final concentration, 50 mM Tris-Cl pH 8.0, 200 mM KCl, 15 mM MgCl2, 0.1 mM PEP, 4.0 mM ADP, and 0.2 mM NADH) was dispensed into black-solid 1536 well plates. 23 nL of compounds were delivered by a pin tool and 1 uL of enzyme mix (final concentrations, 10 nM hPK-M1 and 1 uM of LDH) was added. Plates were immediately placed in ViewLux (Perkin Elmer) and NADH fluorescence was determined at 30 second exposure intervals for between 3 and 6 minutes. Data were normalized to the uninhibited controls.

Chain of Pyruvate kinase PKM (Homo sapiens) (P14618 whole entry, looked up, canonical isoform): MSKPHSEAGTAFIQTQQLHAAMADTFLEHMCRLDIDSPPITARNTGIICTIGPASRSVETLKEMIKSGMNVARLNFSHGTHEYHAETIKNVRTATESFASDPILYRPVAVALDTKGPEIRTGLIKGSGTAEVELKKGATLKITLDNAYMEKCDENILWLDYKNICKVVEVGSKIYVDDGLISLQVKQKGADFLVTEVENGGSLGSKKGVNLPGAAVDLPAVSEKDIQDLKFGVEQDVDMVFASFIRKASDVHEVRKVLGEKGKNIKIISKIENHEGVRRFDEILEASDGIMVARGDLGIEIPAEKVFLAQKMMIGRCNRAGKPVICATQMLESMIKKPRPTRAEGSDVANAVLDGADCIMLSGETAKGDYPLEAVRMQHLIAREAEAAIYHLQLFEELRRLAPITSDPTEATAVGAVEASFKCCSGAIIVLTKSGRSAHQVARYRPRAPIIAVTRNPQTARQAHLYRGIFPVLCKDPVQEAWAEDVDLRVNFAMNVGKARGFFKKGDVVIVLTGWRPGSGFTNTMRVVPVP

outcome, inactive:
Cc1ccc2nc(-c3ccc(C)o3)c(NC3CCCC3)n2c1
Cc1ccc(NS(=O)(=O)c2cccc(Cl)c2)cc1C
O=C1c2ccccc2C(=O)N1c1nccs1
Cc1cc(NS(=O)(=O)c2ccc3c(c2)CCC(=O)N3)ccc1F
Cc1ccc(C)c(OC2=NS(=O)(=O)c3ccccc32)c1
O=C1CCc2cc([S+](=O)([O-])NC3CCOCC3)ccc2N1
Cc1ccccc1NS(=O)(=O)c1ccc2c(c1)CCC(=O)N2
Cc1ccc(NS(=O)(=O)c2cc3c(cc2N(C)C)NC(=O)CC3)cc1C
O=C1CCc2cc(S(=O)(=O)NCc3ccccc3)ccc2N1
Cc1ccc(NS(=O)(=O)c2ccc3c(ccn3C)c2)cc1C
O=C1c2ccccc2C(=O)N1c1noc2ccccc12
Cc1ccc2nc(-c3ccc(C)o3)c(Nc3ccc4c(c3)OCO4)n2c1
CCCCN1C(=O)c2ccccc2C1=O
O=C1CCc2cc(S(=O)(=O)Nc3ccc(F)cc3)ccc2N1
O=C1c2ccccc2C(=O)N1c1cccc2cnccc12
Cn1c2cc(S(C)=O)sc2c2cnn(Cc3cccc(N)c3)c(=O)c21 (stereo not given)
O=C1CCc2cc(S(=O)(=O)Nc3ccccc3F)ccc2N1
O=C1CCc2cc(S(=O)(=O)Nc3ccc4c(c3)OCCO4)ccc2N1
O=C1CCc2cc(S(=O)(=O)Nc3ccc4c(c3)CCC4)ccc2N1
O=C1c2ccccc2C(=O)N1c1cccc(=O)[nH]1
O=C1c2ccccc2C(=O)N1c1cccc(O)c1
Cc1ccc(NS(=O)(=O)c2ccc(Cl)cc2)cc1C
CCNc1cccc(S(=O)(=O)N2CCN(S(=O)(=O)c3ccc4c(c3)OCCO4)CC2)c1
O=C1CCc2cc(S(=O)(=O)Nc3ccc(F)c(Cl)c3)ccc2N1
O=S1(=O)N=C(Oc2ccc(Cl)cc2)c2ccccc21
Cc1ccc(-c2nc3ccc(Cl)cn3c2Nc2ccccc2)o1
Cc1ccc(NS(=O)(=O)c2cc3c(cc2-c2ccsc2)NC(=O)CO3)cc1C
Cc1ccc(NS(=O)(=O)c2ccc3c(c2)CCCC(=O)N3)cc1C
O=C1c2ccccc2C(=O)N1c1cnc2ccccc2c1
O=C1CCc2cc(S(=O)(=O)Nc3ccc(-c4ccccc4)cc3)ccc2N1
CCNc1cccc(S(=O)(=O)N2CCCN(S(=O)(=O)c3ccc4c(c3)OCCO4)CC2)c1
Nc1cccc(S(=O)(=O)N2CCCN(S(=O)(=O)c3ccc4c(c3)OCCO4)CC2)c1
O=C1c2ccccc2C(=O)N1Cc1ccccn1
O=C1CCc2cc(S(=O)(=O)Nc3ccc(Cl)c(Cl)c3)ccc2N1
Cc1ccc(NS(=O)(=O)c2ccc3c(c2)N(C)C(=O)CO3)cc1C
O=S1(=O)N=C(Oc2cccc(Cl)c2)c2ccccc21
Cc1cccc(NS(=O)(=O)c2ccc3c(c2)CCC(=O)N3)c1
Cc1cc(NS(=O)(=O)c2ccc3c(c2)CCC(=O)N3)ccc1Cl
COc1ccc(OC2=NS(=O)(=O)c3ccccc32)cc1
O=C1c2ccccc2C(=O)N1c1cccnc1
